Laboratory results as given in PubChem BioAssay AID1645879 (National Center for Advancing Translational Sciences (NCATS), 2021).
Records with an inconclusive call do not appear. Unmarked numbers belong to inactive results. Calls come from the whole dose curve; as a rule, active = well fitted inhibition curve with a large enough effect; inconclusive = small, poorly fitted or top-dose-only effect; inactive = no such curve, though single readings can be large or run the other way.

Assay: Counterscreen qHTS assay for inhibitors of N-terminal methyltransferase 1 (NTMT1): SPKRIA Counterscreen Assay
Details: biochemical qHTS; series mostly up to 99.2 µM; activity change, negative = inhibition: at the top concentration
Excerpt: Assay Submitter (PI): Rong Huang Ph.D,
Purdue University, West Lafayette, IN 47907
The N-terminal methytransferase 1 is the first methyltransferase that methylates protein alpha-N-amines and plays an important role in regulating cell mitosis, chromatin interactions and DNA repair. It is observed to be over-expressed in various cancer patient tissues like malignant melanoma and colorectal cancer tissues. Knockdown of NTMT1 in cancer cells causes cell mitotic defects and enhances sensitivity to DNA damaging chemotherapeutics. […] These critical cellular processes in which NTMT1 is implicated, coupled with emerging links to cellular dysfunction, strengthen the inference that NTMT1 is a compelling novel anticancer target. Progress have been made in understanding the molecular properties of NTMT1 and the biological consequences of protein alpha-N-terminal methylation, but there are no specific small molecule probes available for NTMT1 to fully characterize its MTase activity. To address this unmet need, a panel of assay is created and established to enable quantitative high-throughput screening (qHTS) for novel, potent, and selective small molecule NTMT1 inhibitors. Two orthogonal qHTS that use different reagents (ThioGlo vs. MTaseGlo) are developed for primary robotic screening against the NCATS chemical library of more than 400,000 small molecules. Identified inhibitors are reacquired, validated, and further characterized.
MTaseGlo Assay is a luminescence screen that measure the activity of methyltransferases based on the reaction product S-adenosyl homocysteine (SAH). The substrate SAM is converted to SAH upon enzyme activation. MTase-Glo reagent and detection solution convert SAH to ATP and measure the light from the luciferase reaction. Nicotinamide N-methyltransferase (NNMT) is a cystolic enzyme that catalyzes the transfer of a methyl group from the co-factor SAM onto the substrate, nicotinamide (NA) to form 1-methyl-nicotinamide (MNA) and SAH. NNMT MTaseGlo assay is used as a counterscreen to evaluate selectivity of identified inhibitors.
SPKRIA and Ac-RCC-10 control is provided by the Huang laboratory.
PROTOCOL TABLE; SEQUENCE No. (e.g., 1, 2, 3, etc.); […] (e.g., Cells, Incubation, Reagent, etc.); VALUE; DESCRIPTION
1; Reagent; 3 uL; dispense assay buffer.
2; Compound; 23 nL; pin compounds and control into the assay plate.
3; Time; 15 min; room temperature incubation.
4; Reagent; 1 uL; dispensed [4x] substrate or buffer.
5; Time; 30 min; incubate at room temperature.
6; Reagent; 1 uL; dispense MTase-Glo Reagent (R).
7; Time; 30 min; incubate at room temperature.
8; Reagent; 5 uL; dispense [1x] MTase-Glo Detection Solution to allow for ADP to be converted to ATP.
9; Centrifugation; 1,000 RPMs; assay plates were centrifuged.
10; Incubation; 30 min; room temperature.
11; Detection; Luminescence; ViewLux plate reader (clear filter, 10 second exposure).
NOTES (numbers refer to Sequence numbers above; values are from representative experiments)
1; Dispense the assay buffer into Greiner 1536-well black / solid bottom assay plate (Greiner Bio One, Monroe, NC).
2; Pin control inhibitor Ac-RCC1-10 at a final concentration range of 234 nM to 143 uM using a Wako Pin Tool (Wako Automation USA) equipped with a 1536-slotted pin array (Wako Automation, Richmond, VA). Pin compound library into the assay plates (columns 5 - 48) at a final concentration range of 97 nM to 250 uM.
3; Incubate the assay plates at room temperature.
4; Dispense 1 uL of substrate SPKRIA solution (final concentration 1 uM) or 1 uL buffer was added to the wells bringing the final assay volume to 4uL. The assay plate was covered with metal lids.
5; Incubate the assay plate at room temperature.
6; Dispense 1 uL of 5x MTase-Glo Reagent in the assay plate.
7; Incubate at room temperature to allow for SAH to be converted to ADP
8; Dispense 5 uL of 5x MTase-Glo Detection Solution in the assay plate to allow for ADP to be converted to ATP.
9; Assay plates were centrifuged for 15 seconds.
[…]

Structure (SMILES) | activity change, negative = inhibition
C[C@]12CC[C@H]3[C@@H](CCC4=CC(=O)CC[C@@H]43)[C@@H]1CC[C@@H]2O | -10.8%
CN(C)CCc1c[nH]c2cccc(O)c12 | -10.5% [at 204 µM]
C=CC[C@]1(O)CC[C@H]2[C@@H]3CCC4=CC(=O)CCC4=C3C=C[C@@]21C | 4.78%
CC[C@]1(O)CC[C@H]2[C@@H]3CCC4=CCCC[C@@H]4[C@H]3CC[C@@]21C | -1.58%
C[C@@H]1CC2=CC(=O)CC[C@@H]2[C@H]2CC[C@@]3(C)[C@@H](CC[C@]3(C)O)[C@@H]21 | -13.2%
CCc1cc(OC)c(C[C@H](C)N)cc1OC | -7.41% [at 204 µM]
C[C@]12CCC(=O)C=C1CC[C@@H]1[C@@H]2CC[C@@]2(C)[C@H]1CC[C@]2(C)O | -3.68%
C[C@H](N)C(=O)c1ccccc1 | -17.5% [at 251 µM]
